In PubChem BioAssay (NCI) one finds growth inhibition data, which are given here for 13 compounds.

Assay [1] can be described thus: NCI Yeast Anticancer Drug Screen. Data for the rad50 strain (AID 155).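 Also: 0% = growth of vehicle-only cultures of the same strain.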 As to conditions: S. cerevisiae rad50 strain growth inhibition, hits give high values. A digest of the protocol:
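Compounds were tested on a yeast strain with an engineered DNA damage repair alteration; the reported value is growth inhibition normalised to vehicle treatment.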

Assay [2] in a line: NCI Yeast Anticancer Drug Screen. Data for the mec2-1 strain (AID 157). Particulars: S. cerevisiae mec2-1 strain, hits give high values. A digest of the protocol:
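Mutant yeast (mec2-1) grown with compound; growth inhibition relative to vehicle control reported.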

Assay [3] is described as follows: NCI Yeast Anticancer Drug Screen. Data for the sgs1 mgt1 strain (AID 161).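 Also: 0% = growth of cultures given vehicle only.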 As to conditions: S. cerevisiae sgs1 mgt1 strain, hits give high values. In outline:
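Growth of a repair-deficient yeast mutant was monitored after compound treatment and expressed as inhibition relative to vehicle-treated cultures.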

Assay [4] is described as follows: NCI Yeast Anticancer Drug Screen. Data for the cln2 rad14 strain (AID 165).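 Also: 0% = growth equal to vehicle treated cultures.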 Particulars: S. cerevisiae cln2 rad14 strain, hits give high values. In outline: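 Readout is yeast growth inhibition versus vehicle-treated controls, using a strain with cln2 and rad14 alterations exposed to compound.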
A short description of assay [5]: NCI Yeast Anticancer Drug Screen. Data for the bub3 strain (AID 167). Particulars: S. cerevisiae bub3 mutant strain, hits give high values. A digest of the protocol: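 Growth of a checkpoint-deficient yeast mutant is measured after compound exposure. Values represent inhibition relative to vehicle.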
Assay [6] in a line: NCI Yeast Anticancer Drug Screen. Data for the mlh1 rad18 strain (AID 175). As to conditions: S. cerevisiae mlh1 rad18 strain growth inhibition, hits give high values. In outline: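 Genetically defined yeast (DNA repair-deficient) exposed to compounds; growth inhibition determined relative to vehicle.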
Setting [7] is: at 5.0 µM (retest, dose inferred, filed as 0.5).
[8] abbreviates: at 50.0 µM (retest, dose inferred, filed as 5.0).

Structures are written as SMILES. The panel holds about 79,000 compounds, 15% with a hit somewhere; the sample as a whole holds those more often. A number with no mark means an inactive call. Active and inactive are the calls of the source. Rule as the data show it: active = growth inhibition above about 70%; inactive = the rest.

On to `Cc1cc(O)c(O)c(C(C)(C)CC(C)(C)C)c1`, for which the growth inhibition was 36% in assay [1] (setting [7]); 87% (active) in assay [1] (setting [8]); 91.3% (active) in assay [1] (at 50.0 µM); 38% in assay [2] (setting [7]); 83% (active) in assay [2] (setting [8]); 92.5% (active) in assay [2] (at 50.0 µM). For the same compound, the growth inhibition was 97% (active) in assay [3] (setting [7]); 100% (active) in assay [3] (setting [8]); 78% (active) in assay [4] (setting [7]); 100% (active) in assay [4] (setting [8]); 94% (active) in assay [5] (setting [7]); 99% (active) in assay [5] (setting [8]). Also, the growth inhibition in assay [6] (setting [7]) is 23%; in assay [6] (setting [8]) it was 73% (active); in assay [6] (at 50.0 µM), 91.2% (active).
Regarding `O=C1C=CC2C3C(=O)N(c4ccccc4)C(=O)C3C1N2Cc1ccccc1` (stereo not given), the growth inhibition in assay [1] (setting [7]) was 18%; in assay [1] (setting [8]), 48%; in assay [2] (setting [7]), 18%; in assay [2] (setting [8]) it was 58%; in assay [3] (setting [7]), 50%; in assay [3] (setting [8]) it was 70% (active). For the same compound, the growth inhibition was 69.2% in assay [3] (at 50.0 µM); 21% in assay [4] (setting [7]); 56% in assay [4] (setting [8]); 43.2% in assay [4] (at 50.0 µM); 24% in assay [5] (setting [7]); 78% (active) in assay [5] (setting [8]). Further, the values for the growth inhibition in assay [5] (at 50.0 µM), in assay [6] (setting [7]) and in assay [6] (setting [8]) were 61.9%, 51% and 79% (active), respectively.
As for `O=C(O)/C=C\C(=O)NNc1ccccc1`, the growth inhibition is 12% in assay [1] (setting [7]); 96% (active) in assay [1] (setting [8]); -2% in assay [2] (setting [7]); 95% (active) in assay [2] (setting [8]); 5% in assay [3] (setting [7]); 98% (active) in assay [3] (setting [8]). In addition, the growth inhibition in assay [4] (setting [7]) was 10%; in assay [4] (setting [8]), 82% (active); in assay [5] (setting [7]) it was 14%; in assay [5] (setting [8]) it was 99% (active); in assay [6] (setting [7]) it was -7%; in assay [6] (setting [8]) it was 94% (active).
On to `CCN1CCCC(Nc2cc(C)nc(/N=C(/N)Nc3ccc(Cl)c(Cl)c3)n2)C1` (stereo not given), for which the growth inhibition in assay [1] (setting [7]) was 48%; in assay [1] (setting [8]), 96% (active); in assay [1] (at 50.0 µM) it was 90% (active); in assay [3] (setting [7]), 48%; in assay [3] (setting [8]), 97% (active); in assay [3] (at 50.0 µM) it was 86.7% (active). Further, the growth inhibition is 55% in assay [4] (setting [7]); 86% (active) in assay [4] (setting [8]); 82.7% (active) in assay [4] (at 50.0 µM); 29% in assay [5] (setting [7]); 96% (active) in assay [5] (setting [8]); 83.6% (active) in assay [5] (at 50.0 µM). For the same compound, the growth inhibition in assay [6] (setting [7]) is 57%; in assay [6] (setting [8]), 97% (active); in assay [6] (at 50.0 µM), 83.2% (active).
With `C/C(=N\Nc1ccc(Cl)cc1)C(=O)O`, the growth inhibition in assay [1] (setting [7]) is 17%; in assay [1] (setting [8]), 97% (active); in assay [2] (setting [7]), -2%; in assay [2] (setting [8]), 98% (active); in assay [3] (setting [7]), 14%; in assay [3] (setting [8]) it was 99% (active). In addition, the growth inhibition is 8% in assay [4] (setting [7]); 98% (active) in assay [4] (setting [8]); 29% in assay [5] (setting [7]); 99% (active) in assay [5] (setting [8]); -29% in assay [6] (setting [7]); 96% (active) in assay [6] (setting [8]).
Regarding `NCCN1C(=O)CNC1=S`, the growth inhibition in assay [1] (setting [7]) was -23%; in assay [1] (setting [8]) it was 30%; in assay [2] (setting [7]) it was -1%; in assay [2] (setting [8]) it was -4%; in assay [3] (setting [7]), 3%; in assay [3] (setting [8]), 3%. In addition, the growth inhibition in assay [4] (setting [7]) is 0%; in assay [4] (setting [8]) it was -3%; in assay [5] (setting [7]), -1%; in assay [5] (setting [8]), -5%; in assay [6] (setting [7]) it was 10%; in assay [6] (setting [8]) it was 17%.
As for `COc1ccc(/C(C#N)=C/c2cccc(N)c2)cc1`, the growth inhibition in assay [1] (setting [7]) is 6%; in assay [1] (setting [8]), 16%; in assay [2] (setting [7]), 3%; in assay [2] (setting [8]) it was 10%; in assay [3] (setting [7]), 1%; in assay [3] (setting [8]) it was 27%. The growth inhibition was 2% in assay [4] (setting [7]); 2% in assay [4] (setting [8]); 13% in assay [5] (setting [7]); 42% in assay [5] (setting [8]); -30% in assay [6] (setting [7]); 12% in assay [6] (setting [8]).
On to `CN(C)c1ccc2cc3c(cc2c1)Oc1ccccc1N3.[Cl][Zn][Cl]`, for which the growth inhibition was 36% in assay [1] (setting [7]); 90% (active) in assay [1] (setting [8]); 84.2% (active) in assay [1] (at 50.0 µM); 38% in assay [2] (setting [7]); 95% (active) in assay [2] (setting [8]); 85% (active) in assay [2] (at 50.0 µM). Besides, the growth inhibition in assay [5] (setting [7]) was 48%; in assay [5] (setting [8]) it was 95% (active); in assay [5] (at 50.0 µM), 83.8% (active); in assay [6] (setting [7]), 42%; in assay [6] (setting [8]) it was 91% (active); in assay [6] (at 50.0 µM) it was 83.3% (active).
Regarding `CC(C)(C)c1ccc(O)c(Br)c1`, the growth inhibition was 0% in assay [1] (setting [7]); -4% in assay [1] (setting [8]); 90.9% (active) in assay [1] (at 50.0 µM); -38% in assay [2] (setting [7]); 5% in assay [2] (setting [8]); 79.8% (active) in assay [2] (at 50.0 µM). Besides, the growth inhibition is 1% in assay [4] (setting [7]); -4% in assay [4] (setting [8]); 35.5% in assay [4] (at 50.0 µM); 31% in assay [5] (setting [7]); -4% in assay [5] (setting [8]); 42.6% in assay [5] (at 50.0 µM). The growth inhibition was 1% in assay [6] (setting [7]), 8% in assay [6] (setting [8]) and 86.8% (active) in assay [6] (at 50.0 µM).
In the case of `O=C1C=CC(=O)N1c1cc(Cl)c(Cl)cc1Cl`, the growth inhibition in assay [1] (setting [7]) was 32%; in assay [1] (setting [8]), 86% (active); in assay [1] (at 50.0 µM), 91.6% (active); in assay [2] (setting [7]), 51%; in assay [2] (setting [8]) it was 98% (active); in assay [2] (at 50.0 µM), 27.1%. Besides, the growth inhibition in assay [4] (setting [7]) is 89% (active); in assay [4] (setting [8]) it was 100% (active); in assay [5] (setting [7]), 101% (active); in assay [5] (setting [8]), 100% (active); in assay [6] (setting [7]), 32%; in assay [6] (setting [8]) it was 99% (active). Besides, in assay [6] (at 50.0 µM), the growth inhibition was 91.5% (active).
On to `NC(=S)N/N=C/c1ncccc1O`, for which the growth inhibition is -157% in assay [1] (setting [7]); -91% in assay [1] (setting [8]); 24.4% in assay [1] (at 50.0 µM); -50% in assay [2] (setting [7]); 19% in assay [2] (setting [8]); 80.2% (active) in assay [2] (at 50.0 µM). The growth inhibition is -68% in assay [4] (setting [7]); -73% in assay [4] (setting [8]); -23.4% in assay [4] (at 50.0 µM); -74% in assay [5] (setting [7]); -78% in assay [5] (setting [8]); -7.5% in assay [5] (at 50.0 µM). Moreover, the growth inhibition is -123% in assay [6] (setting [7]), -101% in assay [6] (setting [8]) and 21.4% in assay [6] (at 50.0 µM).
For `NC(=S)N/N=C\c1nccc2c(C(F)(F)F)cccc12`, the growth inhibition is -4% in assay [1] (setting [7]); 96% (active) in assay [1] (setting [8]); 89% (active) in assay [1] (at 50.0 µM); 6% in assay [3] (setting [7]); 96% (active) in assay [3] (setting [8]); 90.5% (active) in assay [3] (at 50.0 µM). The growth inhibition was -10% in assay [4] (setting [7]); 94% (active) in assay [4] (setting [8]); 88.2% (active) in assay [4] (at 50.0 µM); -5% in assay [5] (setting [7]); 95% (active) in assay [5] (setting [8]); 89.7% (active) in assay [5] (at 50.0 µM). Further, the growth inhibition in assay [6] (setting [7]) was 7%; in assay [6] (setting [8]), 95% (active); in assay [6] (at 50.0 µM), 89.2% (active).
In the case of `Cc1ccc(-c2c(C#N)c(-c3ccc(C)cc3)n(NS(=O)(=O)c3ccccc3)c(=O)c2C#N)cc1`, the growth inhibition was 30% in assay [1] (setting [7]); 84% (active) in assay [1] (setting [8]); 38% in assay [2] (setting [7]); 94% (active) in assay [2] (setting [8]); 29% in assay [3] (setting [7]); 94% (active) in assay [3] (setting [8]). Further, the growth inhibition was 53% in assay [4] (setting [7]); 93% (active) in assay [4] (setting [8]); 52% in assay [5] (setting [7]); 95% (active) in assay [5] (setting [8]); 33% in assay [6] (setting [7]); 85% (active) in assay [6] (setting [8]).
